In PubChem BioAssay AID1481 (The Scripps Research Institute Molecular Screening Center, 2009):
In all, about 220,000 compounds went through this assay and about 920 (0.42%) were called active. Cut-off read from the data, not from the text of the source: active = inhibition above about 15%; inactive = the rest. The entries come from a sample that favours actives as a whole.

Biological target: Transitional endoplasmic reticulum ATPase (Homo sapiens) (UniProt P55072)
Test: inhibitors of human p97 ATPase, primary screen, biochemical (AID 1481);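 note: 0% = DMSO vehicle and 100% = wells lacking enzyme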
Conditions: recombinant p97 ATPase, Kinase-Glo ATP luminescence, 3 h; at 8 µM; active compounds read high

Sequence of Transitional endoplasmic reticulum ATPase (Homo sapiens) (P55072 whole entry, looked up): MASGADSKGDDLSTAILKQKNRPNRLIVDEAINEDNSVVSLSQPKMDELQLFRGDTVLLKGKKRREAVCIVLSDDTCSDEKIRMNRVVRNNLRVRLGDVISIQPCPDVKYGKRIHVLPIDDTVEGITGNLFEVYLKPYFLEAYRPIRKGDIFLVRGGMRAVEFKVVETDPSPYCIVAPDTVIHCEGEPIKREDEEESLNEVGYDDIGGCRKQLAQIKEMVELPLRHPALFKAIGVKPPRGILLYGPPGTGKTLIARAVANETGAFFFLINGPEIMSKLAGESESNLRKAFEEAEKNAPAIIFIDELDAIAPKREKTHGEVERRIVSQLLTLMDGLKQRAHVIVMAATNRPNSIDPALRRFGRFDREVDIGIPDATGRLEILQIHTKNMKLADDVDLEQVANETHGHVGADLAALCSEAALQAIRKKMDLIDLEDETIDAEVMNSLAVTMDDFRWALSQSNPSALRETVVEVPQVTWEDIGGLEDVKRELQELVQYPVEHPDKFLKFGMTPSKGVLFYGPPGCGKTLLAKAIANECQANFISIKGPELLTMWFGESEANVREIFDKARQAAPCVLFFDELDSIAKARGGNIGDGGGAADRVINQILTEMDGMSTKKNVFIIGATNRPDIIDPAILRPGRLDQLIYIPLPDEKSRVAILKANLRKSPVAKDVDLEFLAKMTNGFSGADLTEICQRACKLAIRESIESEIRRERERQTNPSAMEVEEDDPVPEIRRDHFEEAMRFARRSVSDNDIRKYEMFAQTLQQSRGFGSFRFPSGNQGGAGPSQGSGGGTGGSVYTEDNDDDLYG

| Compound | inhibition |
| --- | --- |
| O=c1[nH]c(CN2CC=C(c3ccccc3)CC2)nc2scc(-c3cccs3)c12 | 15.1% (active) |
| CC(=O)Nc1ccccc1C(=O)OCC(=O)c1cccc2ccccc12 | -0.08% (inactive) |
| N=c1ccccn1Cc1ccccc1 | 10.5% (inactive) |
| O=c1c2ccccc2nc(-c2ccccc2)n1-c1ccccn1 | 3.57% (inactive) |
| CNC(=O)Nc1ccc(C(O)(C(=O)OC)C(F)(F)F)cc1 (stereo not given) | -1.08% (inactive) |
